Assay [1] has as its target Luciferin 4-monooxygenase (Photinus pyralis) (UniProt P08659). Briefly: Biochemical firefly luciferase enzyme assay for NPC (AID 624030).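 Note: purified P. pyralis luciferase at 10 nM with luciferin and ATP substrate; nearly all actives have a fitted effect of over 70% in size.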 The procedure, abridged: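 Direct inhibition of firefly luciferase enzyme (10 nM final, 50 mM Tris Acetate) assessed by luminescence within 5 minutes. Percent activity scaled between DMSO and PTC124 positive control, with concentration-effect curves classified by fit quality and response.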

The subject of assay [2] is CP266. Kind of assay: qHTS profiling for inhibitors of Plasmodium falciparum proliferation (AID 504749). Note: nearly all actives have a fitted effect of over 60% in size. Note: potency is the fitted concentration of half-maximal effect. As to conditions: P. falciparum in erythrocytes, SYBR Green DNA, 72 h; series mostly up to 28.7 µM. The procedure, abridged: (§1)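 Three-day growth assay of blood-stage parasites in erythrocytes (0.3% parasitemia, 2.5% hematocrit) at 37 C, 5% CO2, quantified by SYBR Green DNA staining after overnight detergent lysis.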
Background: qHTS replaces the single test concentration by a dilution series.

The test system of assay [3] is CP268. The assay is described as above. The conditions noted are these: P. falciparum in erythrocytes, SYBR Green DNA, 72 h; series mostly up to 28.7 µM. In a few lines:
as §1

The subject of assay [4] is CP269. Described as above. As to conditions: P. falciparum in erythrocytes, SYBR Green DNA, 72 h; series mostly up to 28.7 µM. The procedure, abridged:
as §1

For assay [5], the system named is CP297. The description is as above. The conditions noted are these: P. falciparum in erythrocytes, SYBR Green DNA, 72 h; series mostly up to 28.7 µM. In a few lines: as §1
In assay [6] the test system is CP305. The assay is described as above. The conditions noted are these: P. falciparum in erythrocytes, SYBR Green DNA, 72 h; series mostly up to 28.7 µM. In a few lines: as §1
The test system of assay [7] is CP325. The assay is described as above. As to conditions: P. falciparum in erythrocytes, SYBR Green DNA, 72 h; series mostly up to 28.7 µM. In a few lines: as §1
The subject of assay [8] is CP329. Described as above. As to conditions: P. falciparum in erythrocytes, SYBR Green DNA, 72 h; series mostly up to 28.7 µM. The procedure, abridged:
as §1

Assay [9] concerns CP335. The description is as above. The conditions noted are these: P. falciparum in erythrocytes, SYBR Green DNA, 72 h; series mostly up to 28.7 µM. In a few lines: as §1
In assay [10] the test system is DIV14. The assay is described as above. The conditions noted are these: P. falciparum in erythrocytes, SYBR Green DNA, 72 h; series mostly up to 28.7 µM. In a few lines: as §1
Assay [11] has as its system ECU. The assay is described as above. As to conditions: P. falciparum in erythrocytes, SYBR Green DNA, 72 h; series mostly up to 28.7 µM. In a few lines:
as §1

The subject of assay [12] is GB4. The description is as above. As to conditions: P. falciparum in erythrocytes, SYBR Green DNA, 72 h; series mostly up to 28.7 µM. The procedure, abridged: as §1
In assay [13] the test system is JCK. Described as above. As to conditions: P. falciparum in erythrocytes, SYBR Green DNA, 72 h; series mostly up to 28.7 µM. The procedure, abridged:
as §1

For assay [14], the system named is P93_24. Described as above. As to conditions: P. falciparum in erythrocytes, SYBR Green DNA, 72 h; series mostly up to 28.7 µM. The procedure, abridged:
as §1

The test system of assay [15] is PAD. The assay is described as above. The conditions noted are these: P. falciparum in erythrocytes, SYBR Green DNA, 72 h; series mostly up to 28.7 µM. In a few lines: as §1
The test system of assay [16] is PC15. The description is as above. As to conditions: P. falciparum in erythrocytes, SYBR Green DNA, 72 h; series mostly up to 28.7 µM. The procedure, abridged:
as §1

Assay [17] deals with PC26. The description is as above. The conditions noted are these: P. falciparum in erythrocytes, SYBR Green DNA, 72 h; series mostly up to 28.7 µM. The procedure, abridged:
as §1

For assay [18], the system named is PC49. Described as above. As to conditions: P. falciparum in erythrocytes, SYBR Green DNA, 72 h; series mostly up to 28.7 µM. The procedure, abridged: as §1
For assay [19], the system named is TAB109. The assay is described as above. The conditions noted are these: P. falciparum in erythrocytes, SYBR Green DNA, 72 h; series mostly up to 28.7 µM. The procedure, abridged:
as §1

Assay [20] deals with TAB113. The assay is described as above. As to conditions: P. falciparum in erythrocytes, SYBR Green DNA, 72 h; series mostly up to 28.7 µM. The procedure, abridged:
as §1

Each structure is given as a SMILES string. Records with an inconclusive call do not appear. Active and inactive are the calls of the source. Calls come from the whole dose curve; as a rule, active = well fitted inhibition curve with a large enough effect; inconclusive = small, poorly fitted or top-dose-only effect; inactive = flat fitted curve, though single readings scatter.

Sequence of Luciferin 4-monooxygenase (Photinus pyralis) (P08659 whole entry, looked up): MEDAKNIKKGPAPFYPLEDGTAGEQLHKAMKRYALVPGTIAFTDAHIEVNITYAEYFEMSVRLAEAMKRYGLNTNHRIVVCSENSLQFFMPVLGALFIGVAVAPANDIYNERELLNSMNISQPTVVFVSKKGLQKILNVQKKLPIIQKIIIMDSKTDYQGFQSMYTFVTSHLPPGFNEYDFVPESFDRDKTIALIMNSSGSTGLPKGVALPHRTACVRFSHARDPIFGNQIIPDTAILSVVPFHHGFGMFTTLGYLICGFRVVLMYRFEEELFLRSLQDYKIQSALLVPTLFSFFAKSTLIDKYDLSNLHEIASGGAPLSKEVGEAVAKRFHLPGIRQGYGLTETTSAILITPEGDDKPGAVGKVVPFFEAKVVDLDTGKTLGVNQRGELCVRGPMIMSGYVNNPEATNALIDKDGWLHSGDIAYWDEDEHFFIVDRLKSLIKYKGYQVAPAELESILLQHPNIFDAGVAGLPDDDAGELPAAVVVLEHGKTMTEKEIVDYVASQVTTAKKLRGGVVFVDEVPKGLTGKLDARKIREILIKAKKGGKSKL

Take `C=C(NCc1ccccc1)c1ccccc1O`: the Potency result in assay [1], in assay [2], in [3], in assay [4], in [5] and in assay [6] was “inactive” throughout. Moreover, the Potency result in assay [7], in assay [8], in assay [9], in assay [10], in assay [11] and in assay [12] was “inactive” each time. For the same molecule, the Potency entry in assay [13], in assay [14], in assay [15], in assay [16], in [17] and in assay [18] was “inactive” each time. Moreover, the Potency result in assay [19] and in assay [20] was “inactive” in each case.
With `CO/N=C(/C(=O)N[C@@H]1C(=O)N2C(C(=O)O)=C(CSc3nc(C)c(CC(=O)O)s3)CS[C@H]12)c1csc(N)n1`, the Potency result in [1], in assay [2], in assay [3], in [4], in assay [5] and in assay [6] was “inactive” each time. The Potency entry in assay [7], in [8], in assay [9], in assay [10], in assay [11] and in [12] was “inactive” throughout. Also, the Potency entry in assay [13], in assay [14], in [15], in assay [16], in assay [17] and in [18] was “inactive” throughout. For the same molecule, the Potency entry in assay [19] and in assay [20] was “inactive” in each case.
Consider `C=CC1CN2CCC1CC2[C@@H](O)c1ccnc2ccc(OC)cc12` (stereo not given in full), for which, in [1], the Potency entry is “inactive”. For the same molecule, the Potency was 953 nM (active) in assay [2]; 536 nM (active) in assay [3]; 601 nM (active) in assay [4]; 757 nM (active) in assay [5]; 478 nM (active) in assay [6]; 478 nM (active) in [7]. Further, the Potency is 953 nM (active) in assay [8]; 338 nM (active) in [9]; 213 nM (active) in [10]; 112 nM (active) in [11]; 135 nM (active) in assay [12]; 2000 nM (active) in assay [13]. The Potency in assay [14] was 398 nM (active); in assay [15], 251 nM (active); in assay [16], 89.1 nM (active); in assay [17], 239 nM (active); in [18], 282 nM (active); in assay [19], 112 nM (active). In assay [20], the Potency is 355 nM (active).
With `COc1cccc2c1C(=O)c1c(O)c3c(c(O)c1C2=O)C[C@@](O)(C(=O)CO)C[C@@H]3OC1CC(N)C(O)C(C)O1` (stereo not given in full), in [1], the Potency result is “inactive”. The Potency in [2] was 3380 nM (active); in assay [3], 3790 nM (active); in assay [4] it was 3380 nM (active); in assay [5], 1900 nM (active); in assay [6], 3380 nM (active); in assay [7], 3790 nM (active). For the same molecule, the Potency in assay [8] was 1900 nM (active); in assay [9] it was 1200 nM (active); in assay [10], 1690 nM (active); in [11] it was 3160 nM (active); in assay [12], 1690 nM (active); in [13], 12600 nM (active). The Potency in assay [14] is 2000 nM (active); in [15], 2240 nM (active); in [16], 2000 nM (active); in assay [17] it was 4780 nM (active); in [18] it was 5620 nM (active); in assay [19], 2000 nM (active). In assay [20], the Potency is 2510 nM (active).
Turning to `CC(C)(C)C(=O)OCC(=O)C1CCC2C3CCC4=CC(=O)CCC4(C)C3CCC12C` (stereo not given), the Potency result in [1], in [2], in assay [3], in [4], in [5] and in [6] was “inactive” in each case. Further, the Potency result in assay [7], in [8], in assay [9], in assay [10], in assay [11] and in assay [12] was “inactive” each time. Also, the Potency entry in assay [13], in [14], in assay [15], in [16], in [17] and in assay [18] was “inactive” in each case. The Potency result in assay [19] and in [20] was “inactive” each time.
`COC(c1ccccc1)(c1ccccc1)C(Oc1nc(C)cc(C)n1)C(=O)O` (stereo not given): the Potency result in assay [1], in assay [2], in assay [3], in assay [4], in assay [5] and in [6] was “inactive” throughout. Besides, the Potency entry in assay [7], in assay [8], in assay [9], in assay [10], in assay [11] and in assay [12] was “inactive” each time. For the same molecule, the Potency result in [13], in assay [14], in [15], in assay [16], in assay [17] and in assay [18] was “inactive” in each case. Moreover, the Potency result in assay [19] and in assay [20] was “inactive” in each case.
As for `C=NC(C(=O)NC1C(=O)N2C1SC(C)(C)C2C(=O)O)c1ccccc1` (stereo not given), the Potency result in assay [1], in [2], in assay [3], in [4], in assay [5] and in assay [6] was “inactive” in each case. Further, the Potency entry in assay [7], in assay [8], in assay [9], in [10], in [11] and in assay [12] was “inactive” throughout. In addition, the Potency result in assay [13], in [14], in [15], in assay [16], in assay [17] and in assay [18] was “inactive” each time. Moreover, the Potency entry in assay [19] and in [20] was “inactive” in each case.
With `O=C1CC[C@H](C(=O)N[C@@H]2C[C@H]2c2ccccc2)N1`, the Potency result in [1], in [2], in assay [3], in assay [4], in assay [5] and in assay [6] was “inactive” throughout. Moreover, the Potency entry in assay [7], in [8], in [9], in assay [10], in assay [11] and in [12] was “inactive” in each case. The Potency result in [13], in assay [14], in [15], in [16], in assay [17] and in assay [18] was “inactive” in each case. The Potency entry in assay [19] and in [20] was “inactive” in each case.
For the molecule `NC(C(=O)O)c1ccc(O)cc1` (stereo not given), the Potency result in assay [1], in assay [2], in assay [3], in assay [4], in [5] and in assay [6] was “inactive” each time. The Potency result in assay [7], in [8], in assay [9], in assay [10], in assay [11] and in assay [12] was “inactive” each time. Moreover, the Potency entry in [13], in [14], in assay [15], in assay [16], in assay [17] and in [18] was “inactive” throughout. Also, the Potency entry in assay [19] and in assay [20] was “inactive” each time.
With `CC(O)C1CCC2C3CCC4CC(O)CCC4(C)C3CCC12C` (stereo not given), the Potency result in [1], in assay [2], in assay [3], in assay [4], in assay [5] and in assay [6] was “inactive” in each case. Also, the Potency result in [7], in assay [8], in assay [9], in assay [10], in assay [11] and in assay [12] was “inactive” each time. Moreover, the Potency result in assay [13], in assay [14], in assay [15], in assay [16], in assay [17] and in assay [18] was “inactive” throughout. The Potency result in [19] and in assay [20] was “inactive” each time.
In the case of `CCCCN1CC(O)C(O)C(O)C1CO` (stereo not given), the Potency result in assay [1], in assay [2], in assay [3], in [4], in assay [5] and in assay [6] was “inactive” each time. Besides, the Potency result in assay [7], in [8], in [9], in [10], in [11] and in assay [12] was “inactive” in each case. Besides, the Potency result in assay [13], in assay [14], in assay [15], in [16], in [17] and in assay [18] was “inactive” in each case. In addition, the Potency result in assay [19] and in [20] was “inactive” each time.
Regarding `CC[C@@H]1/C=C(\C)C[C@H](C)C[C@H](OC)[C@H]2O[C@@](O)(C(=O)C(=O)N3CCCC[C@H]3C(=O)O[C@H](/C(C)=C/[C@@H]3CC[C@H](Cl)[C@H](OC)C3)[C@H](C)[C@@H](O)CC1=O)[C@H](C)C[C@@H]2OC`, the Potency result in assay [1], in assay [2], in assay [3], in assay [4], in assay [5] and in assay [6] was “inactive” throughout. Moreover, the Potency entry in assay [7], in assay [8], in [9], in assay [10], in assay [11] and in assay [12] was “inactive” throughout. Also, the Potency result in assay [13], in assay [14], in assay [15], in assay [16], in [17] and in assay [18] was “inactive” in each case. In addition, the Potency entry in assay [19] and in [20] was “inactive” each time.

(Values after PubChem BioAssay (NCATS).)
